Reference: PubChem BioAssay AID1259421 (Broad Institute, 2018)
Where “and” joins values, the source holds several entries; their conditions need not be identical. Equal entries are not always repeated. Out of some 6,400 compounds screened, about 610 (9.5%) were called active. No stated cut-off is given here; in the data, active means activity change below about -70%; inconclusive means no clear call, values can overlap the other calls; inactive means above that. The entries come from a sample that favours actives as a whole. The source holds several records for some structures; these can differ, active in one and inactive in another.

test: T. gondii ME49Luc in HeLa cells, luciferase assay, 72 h, no IFN-y (AID 1259421); details: stronger effect = lower value, concentration not given here

SMILES | activity change, negative = inhibition
CCCOc1ccc(S(=O)(=O)N2CCN(CCO)CC2)cc1-c1nc2c(CCC)cn(CC)c2c(=O)[nH]1 | 0.0881% (inactive)
Cc1cnc(NC(=O)C2C(=O)c3ccccc3S(=O)(=O)N2C)s1 (stereo not drawn) | 17.6% (inactive) and 14.2% (inactive)
Cc1ccc(O)c(N=Nc2ccccc2)n1 | 8.22% (inactive) and 3.77% (inactive)
C[C@@H]1CC2C3C[C@H](F)C4=CC(=O)C=C[C@]4(C)[C@@]3(F)[C@@H](O)C[C@]2(C)[C@@]1(O)C(=O)CO (stereo partly drawn) | 1.95% (inactive)
Cc1nnc(SCC2=C(C(=O)O)N3C(=O)[C@@H](N)[C@H]3SC2)s1 | 2.53% (inactive)
CC(C)N=c1cc2n(-c3ccc(Cl)cc3)c3ccccc3nc-2cc1Nc1ccc(Cl)cc1 | -81.2% (active) and 17.4% (inactive)
OCc1cc2ncnc(Nc3ccc(O)c(Br)c3)c2cc1CO | -79.3% (active)
CC(SC(=O)c1cccs1)C(=O)NCC(=O)O (stereo not drawn) | 13% (inactive)
NC1=NCN([C@H]2C[C@@H](O)[C@@H](CO)O2)C(=O)N1 | 13.9% (inactive)
Clc1ccc(CCCOCCCN2CCCCC2)cc1 | 2.37% (inactive)
N[C@@]1(C(=O)O)CS(=O)(=O)[C@H]2[C@H](C(=O)O)[C@H]21 | 8.77% (inactive)
NC1[C@H]2CN(c3nc4c(cc3F)c(=O)c(C(=O)O)cn4-c3ccc(F)cc3F)C[C@@H]12 (stereo partly drawn) | -37.5% (inactive)
OC[C@@H](O)C(O)[C@@H](O)CO (stereo partly drawn) | 8.06% (inactive)
C[N+]1(C)C2CC[C@H]1CC(OC(=O)C(O)c1ccccc1)C2 (stereo partly drawn) | 10.1% (inactive)
OC1O[C@@H]2COC(c3ccccc3)O[C@H]2[C@H](O)[C@H]1O (stereo partly drawn) | 36.7% (inactive)
CSc1ccc2c(c1)N(CCC1CCCCN1C)c1ccccc1S2 (stereo not drawn) | 31.1% (inactive) and -16.1% (inactive)
CN(C)Cc1ccc(-c2nc3cccc4c3n2CCNC4=O)cc1 | 4.67% (inactive)
O=C(O)C1=CC(O)C(O)[C@H](O)C1 (stereo partly drawn) | -17.2% (inactive)
CC[C@@H](C(=O)[C@@H](C)[C@@H](O)[C@H](C)[C@@H]1O[C@@H]([C@@H](CC)C(=O)O)CC[C@@H]1C)[C@H]1O[C@]2(C=C[C@@H](O)[C@]3(CC[C@@](C)(C4CC[C@](O)(CC)[C@H](C)O4)O3)O2)[C@H](C)C[C@@H]1C (stereo partly drawn) | -83.1% (active)
C[C@]12CC[C@H]3[C@@H](CCC4=CC(=O)CC[C@@]43C)[C@@H]1CC[C@@H]2C(=O)CO | -83.1% (active)
CN[C@@H]1C[C@H]2O[C@@](C)([C@@H]1OC)n1c3ccccc3c3c4c(c5c6ccccc6n2c5c31)C(=O)N[C@H]4O | -88.9% (active)
Cn1[nH]c(=O)c(=O)[nH]c1=S | 14.6% (inactive)
CCCCCN=c1ccn(Cc2ccccc2)c2ccccc12 | -3.35% (inactive)
Oc1c(Cl)cc(Cl)c2cccnc12 | -83.9% (active) and -88% (active) and -90% (active)
Nc1cc(C(F)(F)F)c(-c2cc(N3CCOCC3)nc(N3CCOCC3)n2)cn1 | -70.3% (active)
COc1ccc(C[C@H](C)NC[C@@H](O)c2ccc(O)c(NC=O)c2)cc1 | 14.6% (inactive) and 0.747% (inactive)

SMILES | activity change, negative = inhibition
O=c1[nH]c2cc([N+](=O)[O-])c([N+](=O)[O-])cc2[nH]c1=O | 17.4% (inactive) and 5.82% (inactive) and 4.72% (inactive)
CCCCCCCCCCCC[N+](C)(C)CCOc1ccccc1 | 14.1% (inactive)
Nc1nc2c(nc(Br)n2[C@@H]2O[C@@H]3COP(=O)(O)O[C@H]3[C@H]2O)c(=O)[nH]1 | 7.36% (inactive)
CCCCC(=O)O[C@H]1CC[C@H]2[C@@H]3CCc4cc(O)ccc4[C@H]3CC[C@]12C | -58.1% (inactive)
Cc1onc(-c2ccccc2)c1C(=O)NC1C(=O)N2[C@@H]1SC(C)(C)[C@@H]2C(=O)O (stereo partly drawn) | 8.03% (inactive)
CCC(C)(C)C(=O)O | 9.3% (inactive)
CCc1cc(-c2n[nH]c(C)c2-c2ccc3c(c2)OCCO3)c(O)cc1O | -16.3% (inactive)
CCCC(O)C(CC)CO (stereo not drawn) | 5.56% (inactive)
COc1cc(C)c2c(c1C=O)Oc1c(c(C)c(O)c3c1C(O)OC3=O)OC2=O (stereo not drawn) | -5.42% (inactive)
CC1=NN(c2ccc(C(=O)O)cc2)C(=O)/C1=C\c1ccc(-c2cc(C)c(C)cc2[N+](=O)[O-])o1 | 27.1% (inactive)
CC1=C(/C=C/C(C)=C/C=C/C(C)=C/C=O)C(C)(C)CCC1 | 16.4% (inactive)
O=C1NC(=O)C(c2cnc3ccccn23)=C1c1cn2c3c(cc(F)cc13)CN(C(=O)N1CCCCC1)CC2 | -84.1% (active)
COc1cc(-c2ncn(/C=C\C(=O)OC(C)C)n2)cc(C(F)(F)F)c1 | -86.8% (active)
Cc1ncc(NC(=O)c2ccc(CN3CCN(C)CC3)c(C(F)(F)F)c2)cc1Nc1nccc(-c2cccnc2)n1 | -77.9% (active)
Clc1ccccc1C(c1ccccc1)(c1ccccc1)n1ccnc1 | -38.2% (inactive) and -91% (active)
COC(=O)[C@H](NC(=O)c1cc(-c2ccccc2)nc2ccccc12)c1ccccc1 | 9.5% (inactive) and 19.2% (inactive)
Cc1ccc(/C=N/NC(=O)c2ccccc2Oc2ccccc2)o1 | 8.19% (inactive)
COc1c2c(cc3occ(-c4ccc5c(c4)OCO5)c(=O)c13)OC(C)(C)C=C2 | -31.2% (inactive)
CC(=O)O[C@@H]1CC2C(C)(C)[C@H](O)CC[C@]2(C)C2CC[C@@]3(C)[C@H](c4ccoc4)OC(=O)C4OC43[C@@]21C (stereo partly drawn) | 14.1% (inactive)
Nc1ncnc2c1c(-c1cccc(OCc3ccccc3)c1)cn2C1CC(CN2CCCC2)C1 (stereo not drawn) | -69.4% (inactive)
Clc1cccc2c1CN(C1=NCCN1)C2 | 4.53% (inactive) and 6.96% (inactive)
CC(=O)c1cc([N+](=O)[O-])c(Sc2ccc(F)cc2F)s1 | -85.3% (active)
C=C1[C@H]2CC[C@@]3(C)[C@H](c4ccoc4)OC(=O)C[C@]13O[C@H]1C[C@H](O)C(C)(C)[C@H](CC(=O)OC)[C@]12C | -4.68% (inactive)
CC(=O)OCC(=O)[C@@]1(OC(C)=O)[C@@H](C)CC2C3C[C@H](F)C4=CC(=O)C=C[C@]4(C)[C@@]3(F)[C@@H](O)C[C@@]21C (stereo partly drawn) | -5.04% (inactive) and -3.76% (inactive)
C[C@H]1[C@@H](O)O[C@@H]2O[C@@]3(C)CC[C@H]4[C@H](C)CC[C@@H]1[C@@]24OO3 | -93.7% (active)
Nc1cc(-c2ccncc2)c[nH]c1=O | 3.96% (inactive) and 3.4% (inactive)

SMILES | activity change, negative = inhibition
Oc1ccc([C@H]2Oc3cc(O)cc(O)c3C[C@H]2O)cc1 | 0.946% (inactive)
CN1[C@@H]2CC(OC(=O)[C@H](CO)c3ccccc3)C[C@H]1[C@H]1O[C@H]12 (stereo partly drawn) | 23.8% (inactive)
NC(=O)c1nc(F)c[nH]c1=O | 2.13% (inactive)
O=C(O)[C@H](O)[C@@H](O)[C@H](O[C@@H]1O[C@H](CO)[C@H](O)[C@H](O)[C@H]1O)[C@H](O)CO | 11.1% (inactive)
CCOC(=O)N1CSCC1C(=O)O (stereo not drawn) | 0.0863% (inactive)
COc1ccc2c(c1)CCC1C2CC[C@@]2(C)C1CC[C@@H]2O (stereo partly drawn) | -9.49% (inactive)
COc1cc(OC)c2c(=O)c(OC)c(-c3ccccc3)oc2c1 | 43.5% (inactive)
CC[C@H](NC(C)C)[C@H](O)c1ccc(O)c2[nH]c(=O)ccc12 | 3.71% (inactive)
CCCCCCCCc1ccc(CCC(N)(CO)CO)cc1 | -79.3% (active) and -52.1% (inactive)
Cc1ccc(/C=C2\CNC/C(=C\c3ccc(C)cc3)C2=O)cc1 | -83.2% (active)
COc1c(CC(=O)c2cc3c(cc2O)OC(C)(C)C(O)C3)ccc2c1C=CC(C)(C)O2 (stereo not drawn) | 16.9% (inactive)
C=C[C@]1(C)C[C@@H](OC(=O)CSC2C[C@H]3CC[C@@H](C2)N3C)[C@]2(C)[C@H](C)CC[C@]3(CCC(=O)[C@H]32)[C@@H](C)[C@@H]1O (stereo partly drawn) | -18.6% (inactive)
COc1ccc2cccc(N3CCN(CCNC(=O)c4ccc(F)cc4)CC3)c2c1 | 40.8% (inactive) and 23.4% (inactive)
CC1(C)SC2C(NC(=O)[C@H](NC(=O)N3CCNC3=O)c3ccccc3)C(=O)N2C1C(=O)O (stereo partly drawn) | 33.6% (inactive)
COC(=O)C[C@H]1C(C)(C)[C@@H](OC(C)=O)[C@@H]2CC3=C4CC(=O)O[C@@H](c5ccoc5)[C@]4(C)CCC3[C@@]1(C)C2=O (stereo partly drawn) | 13.2% (inactive)
Cc1cc(N2CCN([C@@H]3CN[C@H](C(=O)N4CCSC4)C3)CC2)n(-c2ccccc2)n1 | -3% (inactive)
CCC(=O)c1ccc(OCC(O)CN2CCN(c3ccccc3)CC2)cc1 (stereo not drawn) | 9.53% (inactive)
CCOC(CN1CCN(CC(C)C(=O)c2ccccc2)CC1)c1ccccc1 (stereo not drawn) | 31.9% (inactive)
O=C(O)/C=C/c1ccc(Cn2ccnc2)cc1 | -0.196% (inactive) and 8.1% (inactive)
N#Cc1ccncn1 | 17.2% (inactive)
CC12CCC3c4ccc(OC(=O)c5ccccc5)cc4CCC3C1CCC2O (stereo not drawn) | -15.9% (inactive)
C=CCNC(=O)c1cc([N+](=O)[O-])cc2c(=O)[nH]c(Nc3ccc(Cl)c(Cl)c3)nc12 | 3.13% (inactive) and -6.94% (inactive)
C/C=C1\NC(=O)[C@H]2CSSCCC=C[C@H](CC(=O)N[C@H](C(C)C)C(=O)N2)OC(=O)[C@H](C(C)C)NC1=O | -80.8% (active)
FC(F)(F)c1ccc(/C=C/c2nc(COc3ccc(CCCCn4ccnn4)cc3)co2)cc1 | -18% (inactive)
O=c1[nH]c2ccccc2c(=O)n1CCCN1CCN(c2ccccc2)CC1 | 11.8% (inactive)
COc1cc(/C=C/c2ccc(OC)cc2OC)cc(OC)c1 | -58.6% (inactive) and -57.8% (inactive)
